# Source: PubChem BioAssay (NCATS)
# Records with an inconclusive call do not appear. Where a call stands in place of a potency, no number is given. A number with no mark means an inactive call. Calls of active or inactive are those of the source. Calls come from the whole dose curve; as a rule, active = well fitted cell-killing curve with a large enough effect; inconclusive = small, poorly fitted or top-dose-only effect, or effect the other way; inactive = flat fitted curve, though single readings scatter. Where a SMILES comes first, the peptide text is derived from it. [ ]: non-standard residue; d: D form. ξ: configuration not given here. ξPhe(βξ-Me) = CC(c1ccccc1)C(N)C(=O)O; GABA = NCCCC(=O)O
# System: CASKI
# Assay: Primary qHTS to identify gynecologic anti-cancer compounds using libraries of approved drugs and bioactive compounds (AID 1345084); note: nearly all actives have a fitted effect of over 55% in size
# Conditions: Gynecologic cancer cell panel viability, ATPlite luminescence, 48 h; series mostly up to 57.5 µM
# In short: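 Five-point cytotoxicity, 48 h drug exposure at 37 C, 5% CO2, on cells seeded 16 h beforehand. ATP content read by ATPlite luminescence.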
Compound,"activity change, negative = cytotoxicity",Potency
O=C(OCc1cccc(O)c1O[C@@H]1O[C@H](CO)[C@@H](O)[C@H](O)[C@H]1O)C1(O)C(=O)C2C=CC1C1C=CC(=O)C(O)(C(=O)OCc3cccc(O)c3O[C@@H]3O[C@H](CO)[C@@H](O)[C@H](O)[C@H]3O)C21 (some centres undefined),-17.5% [at 11.6 µM],
C/C=C(\C)C(=O)O[C@H]1[C@H](O)[C@]2(COC(C)=O)[C@H](O)C[C@]3(C)C(=CCC4[C@@]5(C)CC[C@H](O[C@@H]6O[C@H](C(=O)O)[C@@H](O[C@@H]7O[C@H](CO)[C@@H](O)[C@H](O)[C@H]7O)[C@H](O)[C@H]6O[C@@H]6O[C@H](CO)[C@@H](O)[C@H](O)[C@H]6O)[C@](C)(CO)C5CC[C@]43C)[C@@H]2CC1(C)C (some centres undefined),1.43% [at 11.6 µM],
CC(=O)O[C@@H]1C[C@@]23C[C@@]24CC[C@H](OC2OC[C@@H](O)[C@H](O)[C@H]2O)C(C)(C)[C@@H]4CC[C@H]3[C@]2(C)CC3OC4(C[C@@H](C)C3[C@@]12C)OCC1(C)OC14 (some centres undefined),,inactive
COc1ccc2c(c1O)OC[C@H]1c3ccc(O)cc3O[C@@H]21,,inactive
CC1=CC(=O)C2C(C)(C)CCCC2(C)C12CCC1(COC(=O)C1)O2 (centres undefined),,inactive
C[C@]1(O)CC[C@@H]2C(C(=O)O)=CO[C@@H](O[C@@H]3O[C@H](COC(=O)c4ccc(O)cc4)[C@@H](O)[C@H](O)[C@H]3O)[C@@H]21,,inactive
O=C(c1ccccn1)c1cnn2c(-c3ccncc3)ccnc12,,inactive
C=CC1(C)C=C2C(O)CC3C(C)(C(=O)O)CCCC3(C)C2CC1 (centres undefined),,inactive
COC(=O)C1=CO[C@@H](O[C@@H]2O[C@H](COC(=O)/C=C/c3cc(OC)c(O)c(OC)c3)[C@@H](O)[C@H](O)[C@H]2O)[C@@H]2C(CO)=CC[C@H]12,,inactive
CC12CCC3C(C)(C)C(O)CCC3(C)C1Cc1c(oc(C(=O)O)cc1=O)O2 (centres undefined),,inactive
C=C(C)C(C)C1OC23CC4(CO2)C(CCC2C5(C)CCC(OC6OCC(O)C(OC7OC(CO)C(O)C(OC8OCC(O)C(O)C8O)C7O)C6OC6OC(CO)C(O)C6O)C(C)(C)C5CCC24C)C3C(C)(O)C1OC(C)=O (centres undefined),5.79% [at 11.6 µM],
CC(=O)Oc1cc2c(s1)CCN([C@H](C(=O)C1CC1)c1ccccc1F)C2,,inactive
Cc1ncc([N+](=O)[O-])n1CC(O)CN1CCOCC1 (centres undefined),,inactive
O=C(c1ccc(NS(=O)(=O)c2cccc3cccnc23)cc1)N1CCN(CC2CC2)CC1,,inactive
C/C(=C\CCC(C)(O)c1ccc(C)cc1)C(=O)O (centres undefined),,inactive
COc1cc(C2Oc3c(OC)cc(/C=C/C(=O)OC[C@H]4O[C@@H](OC(C)(C)C(=O)O)[C@H](O)[C@@H](O)[C@@H]4O)cc3C2CO)ccc1O (some centres undefined),,inactive
CC(C)CC1NC(=O)C(C(C)c2ccccc2)NC(=O)C(C(C)C)NC(=O)C(C)NC(=O)CCCNC(=O)C(Cc2c[nH]c3ccccc23)NC(=O)C(C)NC1=O (stereo not drawn) (cyclo([GABA]AV[ξPhe(βξ-Me)]LAW); configuration not given here),,inactive
C=CC1C(O[C@@H]2O[C@H](CO)[C@@H](O)[C@H](O)[C@H]2O)OC=C(C(=O)OC)C1CC(=O)O (some centres undefined),,inactive
CC1CCC2(NC1)OC1C(=O)C3C4CCC5CC(O[C@@H]6O[C@H](CO)[C@@H](O)[C@H](O)[C@H]6O[C@@H]6O[C@@H](C)[C@H](O)[C@@H](O)[C@H]6O)CCC5(C)C4CCC3(C)C1C2C (some centres undefined),,inactive
C=C(C(=O)O)C1CCC(C)C2CCC(=O)OC2(C)C1 (centres undefined),,inactive

Compound,"activity change, negative = cytotoxicity",Potency
CC1(C)C(=O)N2c3ccccc3[C@]3(CC(n4cnc5ccccc5c4=O)C(=O)O3)[C@H]2N1O (some centres undefined),,inactive
CC(C)c1nc(N(C)S(C)(=O)=O)nc(-c2ccc(F)cc2)c1/C=C/[C@@H](O)C[C@@H](O)CC(=O)O,,inactive
O=C(O)Cc1nn(Cc2nc3cc(C(F)(F)F)ccc3s2)c(=O)c2nccnc12,,inactive
O=C(O)CCc1cc2ccoc2cc1O[C@@H]1O[C@H](CO[C@@H]2OC[C@](O)(CO)[C@H]2O)[C@@H](O)[C@H](O)[C@H]1O,,inactive
COc1ccc(/C=C/C(=O)O[C@@H]2[C@@H](OC(C)=O)[C@@H](OC(C)=O)[C@H](O[C@H]3[C@@H]4C=CO[C@@H](O[C@@H]5O[C@H](CO)[C@@H](O)[C@H](O)[C@H]5O)[C@@H]4[C@@]4(CO)O[C@@H]34)O[C@H]2C)cc1O,,inactive
C=CC(C)(O)CC/C=C(\C)C(=O)OC1CC2(C(=O)O)CCC3(C)C(=CCC4C5(C)CCC(OC6OC(COC7OCC(O)C(O)C7O)C(O)C(OC7OCC(O)C(O)C7O)C6OC6OC(CO)C(O)C(O)C6OC6OCC(O)C(O)C6O)C(C)(C)C5CCC43C)C2CC1(C)C (centres undefined),0.559% [at 6.55 µM],
C=C1CC2[C@]3(C)C(=C(O)C(=O)[C@@]2(C)[C@]2(C(=O)OC)C(=O)C(C)OC(=O)[C@@]12C)C(C)(C)C(=O)CC3O (some centres undefined),,inactive
C=C1CCC(OC(C)=O)C2(C)CC3(O)OC(=O)C(C)=C3CC12 (centres undefined),,inactive
C[C@@H]1CC[C@H]2C(C)(C)[C@H](O)[C@H](O)C[C@]2(C)[C@@]12Cc1c(O)cc3c(c1O2)CNC3=O,,inactive
C[C@H]1[C@H](C)CC[C@]2(C(=O)O[C@@H]3O[C@H](CO)[C@@H](O)[C@H](O)[C@H]3O)CC[C@]3(C(=O)O)C(=CCC4[C@@]5(C)CC[C@H](O[C@@H]6O[C@H](CO)[C@@H](O)[C@H](O)[C@H]6O)C(C)(C)C5CC[C@]43C)[C@H]12 (some centres undefined),0.925% [at 11.6 µM],
C1CCN2CC3C[C@@H](CN4CCCC[C@@H]34)[C@H]2C1,,inactive
O=C(COc1ccc(Cl)cc1)NC1CCC(NC(=O)COc2ccc(Cl)cc2)CC1 (centres undefined),,inactive
COc1cc(C(O)C(CO)Oc2ccc(CCCO[C@@H]3O[C@@H](C)[C@H](O)[C@@H](O)[C@H]3O)cc2OC)ccc1O (some centres undefined),,inactive
CC(C)=CC/C=C(/C)[C@H]1CC[C@]2(C)[C@@H]1[C@H](O)CC1[C@@]3(C)CC[C@H](O)C(C)(C)[C@@H]3[C@@H](O[C@@H]3O[C@H](CO)[C@@H](O)[C@H](O)[C@H]3O[C@@H]3O[C@@H](C)[C@H](O)[C@@H](O)[C@H]3O)C[C@]12C (some centres undefined),,inactive
CC1CC(O)C2(C)C(C(=O)O)=CCCC2C1(C)CCc1ccoc1 (centres undefined),,inactive
C/C=C(\C)C(=O)O[C@@H]1CC2[C@@H](CC=C3C[C@@H](O[C@H]4C[C@H](OC)[C@H](O[C@H]5C[C@H](OC)[C@H](O[C@H]6C[C@H](OC)[C@H](O[C@H]7C[C@@H](OC)[C@H](O[C@@H]8O[C@H](CO)[C@@H](O)[C@H](O)[C@H]8O)[C@@H](C)O7)[C@@H](C)O6)[C@@H](C)O5)[C@@H](C)O4)CC[C@@]32C)[C@@]2(O)CC[C@H](C(C)=O)[C@@]12C (some centres undefined),-0.911% [at 6.55 µM],
C[C@@H]1O[C@@H](O[C@H]2[C@H](OC(=O)[C@]34CCC(C)(C)C[C@H]3C3=CCC5[C@@]6(C)C[C@H](O)[C@H](O[C@@H]7O[C@H](CO[C@@H]8OC[C@H](O)[C@H](O)[C@H]8O)[C@@H](O)[C@H](O)[C@H]7O)C(C)(C)C6CC[C@@]5(C)[C@]3(C)C[C@H]4O)OC[C@@H](O)[C@@H]2O)[C@H](O)[C@H](O[C@@H]2OC[C@](O)(CO)[C@H]2O)[C@H]1O[C@@H]1OC[C@H](O)[C@H](O[C@@H]2OC[C@@H](O)[C@H](O)[C@H]2O)[C@H]1O (some centres undefined),2.2% [at 6.55 µM],
O=C(NCC(=O)N1CC[C@H](NC2CCC(O)(c3ccc(-c4ncccn4)cn3)CC2)C1)c1cccc(C(F)(F)F)c1 (some centres undefined),,inactive
CCNC(=O)CCC/C=C\C[C@@H]1[C@@H](/C=C/C(O)CCc2ccccc2)[C@@H](O)C[C@@H]1O (some centres undefined),,inactive
